# Test results reported in PubChem BioAssay (Tox21).
# “And” between values parts separate entries of the source, which are not always exact repeats. Equal values may be shown once. Results filed as inconclusive are left out. Entries that show only a call come without a potency. More than one record can exist for a structure, and the calls need not agree. The source made the active and inactive calls. Unless noted, calls follow the shape of the dose curve; as a rule, active = well fitted curve in the direction sought with a large enough effect in the repeat runs; inconclusive = weak or mixed curves; inactive = no such curve, though single readings can be large; an effect the other way counts as inactive or inconclusive.
# Key:
# [1] = target: Peroxisome proliferator-activated receptor delta (Homo sapiens) (UniProt Q03181); experiment: qHTS assay to identify small molecule agonists of the peroxisome proliferator-activated receptor delta (PPARd) signaling pathway (AID 743212; calls by dose curve)
# Chain of Peroxisome proliferator-activated receptor delta (Homo sapiens) (Q03181 whole entry, looked up): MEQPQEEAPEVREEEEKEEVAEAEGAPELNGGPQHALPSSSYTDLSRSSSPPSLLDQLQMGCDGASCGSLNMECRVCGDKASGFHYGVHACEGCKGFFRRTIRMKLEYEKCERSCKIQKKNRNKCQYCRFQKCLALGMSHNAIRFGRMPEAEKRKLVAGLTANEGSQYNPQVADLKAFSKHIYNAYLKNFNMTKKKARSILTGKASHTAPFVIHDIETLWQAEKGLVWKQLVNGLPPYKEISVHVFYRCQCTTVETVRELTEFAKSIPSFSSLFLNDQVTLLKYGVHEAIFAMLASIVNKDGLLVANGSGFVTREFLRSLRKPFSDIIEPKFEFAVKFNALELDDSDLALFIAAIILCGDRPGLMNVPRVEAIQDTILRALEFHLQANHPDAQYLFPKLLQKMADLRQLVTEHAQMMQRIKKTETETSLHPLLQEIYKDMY
# Summary of the method: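 Read-out: beta-lactamase FRET fluorescence after 2 h room-temperature incubation with LiveBLAzer B/G substrate. Cells were HEK293H carrying a UAS-bla reporter for PPARd, treated at 37 C with DMSO-dissolved compounds.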
# [2] = qHTS assay to identify small molecule antagonists of the peroxisome proliferator-activated receptor delta (PPARd) signaling pathway - cell viability counter screen (AID 743213); also: nearly all actives have a fitted effect of over 50% in size; also: potency is read from the fitted curve at half-maximal effect
# Summary of the method: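 PPARd-bla HEK293H cells were treated with compounds plus agonist L165041 (300 nM final) for 17 h at 37 C. Viability was then read in the same wells by CellTiter-Glo luminescence after 30 min at room temperature.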
# [3] = target: Bile acid receptor (Homo sapiens) (UniProt Q96RI1); experiment: qHTS assay to identify small molecule antagonists of the farnesoid-X-receptor (FXR) signaling pathway (AID 743217; active = well fitted inhibition curve with a large enough effect in the signal ratio in the repeat runs, not every such curve was filed as active; the % refers to the signal ratio)
# Chain of Bile acid receptor (Homo sapiens) (Q96RI1 whole entry, looked up): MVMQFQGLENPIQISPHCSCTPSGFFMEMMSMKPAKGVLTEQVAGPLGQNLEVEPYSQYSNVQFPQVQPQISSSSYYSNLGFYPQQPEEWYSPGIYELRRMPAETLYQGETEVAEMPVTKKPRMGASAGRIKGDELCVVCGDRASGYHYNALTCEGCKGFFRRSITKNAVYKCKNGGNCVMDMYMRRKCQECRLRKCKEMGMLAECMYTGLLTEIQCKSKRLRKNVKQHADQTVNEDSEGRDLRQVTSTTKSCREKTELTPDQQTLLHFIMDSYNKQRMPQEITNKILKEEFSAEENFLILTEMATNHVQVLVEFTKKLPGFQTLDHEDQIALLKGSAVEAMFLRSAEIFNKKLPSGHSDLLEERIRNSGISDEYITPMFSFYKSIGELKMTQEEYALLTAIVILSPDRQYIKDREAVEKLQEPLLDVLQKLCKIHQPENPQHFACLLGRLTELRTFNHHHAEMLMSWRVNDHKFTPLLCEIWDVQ
# Summary of the method: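 Test compounds are pin-transferred onto FXR-bla HEK 293T cells, then chenodeoxycholic acid is added at 50 uM final. After 16 h at 37 °C, LiveBLAzer B/G substrate is applied for 2 h at room temperature and fluorescence read.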
# [4] = target: Bile acid receptor (Homo sapiens) (UniProt Q96RI1); experiment: qHTS assay to identify small molecule agonists of the farnesoid-X-receptor (FXR) signaling pathway (AID 743220; active = well fitted activation curve with a large enough effect in the signal ratio in the repeat runs, not every such curve was filed as active; the % refers to the signal ratio)
# Summary of the method: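 FXR-UAS-bla HEK 293T cells carrying a UAS-driven beta-lactamase reporter were plated for 5 h at 37C/5% CO2, then exposed to DMSO-dissolved Tox21 10K compounds for 16 h at 37C. A LiveBLAzer B/G FRET substrate was loaded for 2 h at room temperature before fluorescence reading.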
# [5] = qHTS assay to identify small molecule antagonists of the farnesoid-X-receptor (FXR) signaling pathway - cell viability counter screen (AID 743221; active = well fitted cell-killing curve with a large enough effect in the repeat runs, not every such curve was filed as active; also: nearly all actives have a fitted effect of over 50% in size)
# Summary of the method: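 Quantitative HTS of the Tox21 10K library run in parallel with the beta-lactamase reporter read. HEK 293T cells carrying a UAS-driven bla reporter got compound and 50 uM CDCA (final) for 16 h; ATP-based luminescence followed.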
# [6] = target: Vitamin D3 receptor (Homo sapiens) (UniProt P11473); experiment: qHTS assay to identify small molecule agonists of the vitamin D receptor (VDR) signaling pathway (AID 743222; calls by dose curve)
# Chain of Vitamin D3 receptor (Homo sapiens) (P11473 whole entry, looked up): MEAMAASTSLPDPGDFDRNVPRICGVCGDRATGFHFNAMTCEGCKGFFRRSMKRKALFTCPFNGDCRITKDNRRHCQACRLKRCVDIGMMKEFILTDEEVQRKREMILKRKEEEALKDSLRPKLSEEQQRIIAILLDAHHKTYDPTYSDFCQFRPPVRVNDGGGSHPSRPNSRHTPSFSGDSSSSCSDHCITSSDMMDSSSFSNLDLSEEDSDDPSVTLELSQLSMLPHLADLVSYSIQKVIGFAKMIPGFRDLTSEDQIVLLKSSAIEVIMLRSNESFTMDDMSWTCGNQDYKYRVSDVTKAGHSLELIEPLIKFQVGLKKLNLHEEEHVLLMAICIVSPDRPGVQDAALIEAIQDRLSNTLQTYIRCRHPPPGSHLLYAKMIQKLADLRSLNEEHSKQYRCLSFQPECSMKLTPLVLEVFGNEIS
# Summary of the method: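 Tox21 cell reporter format: VDR-bla line, 16 h compound exposure in 5% CO2 at 37C, then fluorescence intensity after 2 h with LiveBLAzer B/G FRET substrate.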
# [7] = target: Vitamin D3 receptor (Homo sapiens) (UniProt P11473); experiment: qHTS assay to identify small molecule antagonists of the vitamin D receptor (VDR) signaling pathway (AID 743223; active = well fitted inhibition curve with a large enough effect in the signal ratio in the repeat runs, not every such curve was filed as active; the % refers to the signal ratio)
# Summary of the method: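 Fluorescence from LiveBLAzer B/G FRET substrate, read after 2 h at room temperature, reflects beta-lactamase reporter activity in VDR-bla cells treated 16 h at 37C with compounds and agonist 1alpha,25-dihydroxyvitamin D3 (3 nM final).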
# [8] = qHTS assay to identify small molecule agonists of the vitamin D receptor (VDR) signaling pathway - cell viability counter screen (AID 743224); also: nearly all actives have a fitted effect of over 50% in size; also: potency is read from the fitted curve at half-maximal effect
# Summary of the method: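 CellTiter-Glo viability readout on VDR-bla cells, measured after 16 h of compound treatment at 37C in the same wells.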
# [9] = qHTS assay to identify small molecule antagonists of the vitamin D receptor (VDR) signaling pathway - cell viability counter screen (AID 743225); also: nearly all actives have a fitted effect of over 50% in size
# Summary of the method: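 Cells (VDR-UAS-bla HEK 293T) are plated, rested 4 h at 37C, dosed with compound and 3 nM final 1-alpha,25-dihydroxy vitamin D3, and incubated 16 h. Viability is taken from CellTiter-Glo luminescence in the reporter wells.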
# [10] = qHTS assay to identify small molecule agonists of the NFkB signaling pathway - cell viability counter screen (AID 1159515; calls by dose curve; also: nearly all actives have a fitted effect of over 55% in size; also: potency is read from the fitted curve at half-maximal effect)
# Summary of the method: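 Tox21 library compounds were tested for cytotoxicity against NFkB-bla ME-180 cells during a 5 hr exposure at 37 C. CellTiter-Glo luminescence served as the viability read-out.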
# [11] = qHTS assay to identify small molecule agonists of the endoplasmic reticulum stress response signaling pathway (AID 1159516; active = well fitted activation curve with a large enough effect in the signal ratio in the repeat runs, not every such curve was filed as active; the % refers to the signal ratio)
# Summary of the method: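 Fluorescence at 460 and 530 nm (405 nm excitation) reports beta-lactamase from an ER stress response element in HeLa cells treated 5 hr at 37 C.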
# [12] = qHTS assay to identify small molecule agonists of the endoplasmic reticulum stress response signaling pathway - cell viability counter screen (AID 1159517; calls by dose curve)
# Summary of the method: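 Steps: seed 1,500 ESRE-bla HeLa cells per well; incubate overnight at 37 C, 5% CO2; add compounds in DMSO for 5 hr; run FRET substrate 2 hr RT; add CellTiter-Glo, wait 30 min, read luminescence.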
# [13] = qHTS assay to identify small molecule antagonists of the retinoid-related orphan receptor gamma (ROR-gamma) signaling pathway - cell viability counter screen (AID 1159520); also: nearly all actives have a fitted effect of over 50% in size
# Summary of the method: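 Tet-on ROR gamma CHO cells were given compounds for 2 hr, then doxycycline hyclate at 1 uM final, and incubated 16 hr at 37 C. Viability was measured as ATP content by CellTiter-Glo luminescence.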
# [14] = target: Nuclear receptor ROR-gamma (Homo sapiens) (UniProt P51449); experiment: qHTS assay to identify small molecule antagonists of the retinoid-related orphan receptor gamma (ROR-gamma) signaling pathway (AID 1159521; also: nearly all actives have a fitted effect of over 50% in size; also: potency is read from the fitted curve at half-maximal effect)
# Summary of the method: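 RORγ antagonism is scored from reduced reporter luminescence in Tet-on CHO cells. Induction used 1 uM final doxycycline hyclate for 16 h at 37 C, following a 2 h compound exposure.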
# [15] = qHTS assay to identify small molecule agonists of the AP-1 signaling pathway - cell viability counter screen (AID 1159525; calls by dose curve; also: nearly all actives have a fitted effect of over 55% in size; also: potency is read from the fitted curve at half-maximal effect)
# Summary of the method: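 Same-well cytotoxicity counter screen of the Tox21 10K library in ME-180 cells. The readout is ATP-dependent luminescence after 5 h compound treatment. Data are normalised to DMSO and tetra n-octyl ammonium bromide controls.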
# [16] = qHTS assay to identify small molecule agonists of the AP-1 signaling pathway (AID 1159526; calls by dose curve)
# [17] = target: Retinoic acid receptor RXR-alpha (Homo sapiens) (UniProt P19793); experiment: qHTS assay to identify small molecule agonists of the RXR signaling pathway (AID 1159527; calls by dose curve; also: nearly all actives have a fitted effect of over 35% in size; also: potency is read from the fitted curve at half-maximal effect)
# Chain of Retinoic acid receptor RXR-alpha (Homo sapiens) (P19793 whole entry, looked up): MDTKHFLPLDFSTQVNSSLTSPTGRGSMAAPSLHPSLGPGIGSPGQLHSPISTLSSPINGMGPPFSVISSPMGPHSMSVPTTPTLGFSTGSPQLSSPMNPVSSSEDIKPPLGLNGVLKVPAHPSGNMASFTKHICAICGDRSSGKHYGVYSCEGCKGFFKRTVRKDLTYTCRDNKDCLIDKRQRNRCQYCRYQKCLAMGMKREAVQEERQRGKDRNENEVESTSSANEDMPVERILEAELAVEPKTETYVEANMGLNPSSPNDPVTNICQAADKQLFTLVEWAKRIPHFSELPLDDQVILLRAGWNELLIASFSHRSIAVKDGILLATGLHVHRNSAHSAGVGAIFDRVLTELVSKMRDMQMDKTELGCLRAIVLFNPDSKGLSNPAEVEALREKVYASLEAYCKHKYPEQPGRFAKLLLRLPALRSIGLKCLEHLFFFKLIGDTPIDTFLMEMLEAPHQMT
# Summary of the method: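 qHTS of the Tox21 10K library in GeneBLAzer RXR-alpha HEK 293T cells carrying a beta-lactamase reporter […]; 16 hr treatment, 9-cis retinoic acid as agonist control, FRET read-out.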
# [18] = qHTS assay to identify small molecule agonists of the RXR signaling pathway - cell viability counter screen (AID 1159529); also: nearly all actives have a fitted effect of over 50% in size; also: potency is read from the fitted curve at half-maximal effect
# Summary of the method: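 Cell viability is measured by CellTiter-Glo luminescence, 30 min at room temperature, in wells already read for beta-lactamase. Engineered HEK 293T cells (RXR-alpha-UAS-bla) are dosed 16 hr at 37 C. Tetraoctyl ammonium bromide serves as positive control.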
# [19] = target: Peroxisome proliferator-activated receptor delta (Homo sapiens) (UniProt Q03181); experiment: qHTS assay to identify small molecule antagonists of the peroxisome proliferator-activated receptor delta (PPARd) signaling pathway (AID 743215; active = well fitted inhibition curve with a large enough effect in the signal ratio in the repeat runs, not every such curve was filed as active; the % refers to the signal ratio;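 also: cells stimulated with agonist L165041 at 300 nM final during compound exposure; series mostly up to about 62 µM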)
# Summary of the method: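 Here, a reporter line (HEK293H, beta-lactamase under a UAS) measures PPARd signaling. Compounds are tested against agonist L165041 at 300 nM final concentration over 17 h at 37 C, with fluorescence read after substrate.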
# [20] = qHTS assay to identify small molecule agonists of the farnesoid-X-receptor (FXR) signaling pathway - cell viability counter screen (AID 743218); also: nearly all actives have a fitted effect of over 45% in size
# Summary of the method: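 Quantitative HTS counter screen measuring ATP-based viability via CellTiter-Glo luminescence in HEK 293T cells carrying a UAS-driven beta-lactamase reporter, after 16 h compound exposure at 37 C.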
Structure (SMILES),Potency [1],Potency [2],Potency [3],Potency [4],Potency [5],outcome [6],Potency [7],Potency [8],Potency [9],Potency [10],Potency [11],Potency [12],Potency [13],Potency [14],Potency [15],outcome [16],Potency [17],Potency [18],Potency [19],Potency [20]
CCCCOCCOC(C)=O,inactive,inactive,inactive,inactive,inactive,inactive,inactive,inactive,inactive,inactive,inactive,inactive,inactive,inactive,inactive,inactive,inactive,inactive,,
O=P(OCCCl)(OCCCl)OCCCl,inactive,inactive,inactive,inactive,inactive,,inactive,inactive,inactive,inactive,inactive,inactive,inactive,inactive,inactive,inactive,,inactive,inactive,inactive
CNC(=S)S,inactive,,,,inactive,inactive,inactive,inactive,inactive,inactive,inactive,inactive,inactive,inactive,inactive,inactive,inactive,,inactive,inactive
O=C(O)CF,,,,,inactive,,inactive,inactive,inactive,inactive,inactive,inactive,inactive,inactive,inactive,inactive,inactive,inactive,,
c1ccc(C2CO2)cc1 (stereo unspecified),inactive,inactive,,,inactive,inactive,inactive,inactive,inactive,inactive,inactive,inactive,inactive,inactive,inactive,inactive,inactive and 17.4 µM (active),inactive,inactive,
CC(C)(C#N)N=NC(C)(C)C#N,inactive,inactive,,,inactive,,inactive,inactive,inactive,inactive,inactive,inactive,inactive,inactive,inactive,inactive,inactive,inactive,inactive,inactive
N#Cc1cccnc1,inactive,inactive,inactive,inactive,inactive,inactive,inactive,inactive,inactive,inactive,inactive,inactive,inactive,inactive,inactive,inactive,inactive,inactive,,
C[N+](C)(C)C,,inactive,,,inactive,inactive,inactive,inactive,inactive,inactive,inactive,inactive,inactive,inactive,inactive,inactive,inactive,,,inactive
Clc1cccc(C(Cl)(Cl)Cl)n1,,inactive,inactive,inactive,inactive,,,inactive,inactive,inactive,inactive,inactive,inactive,inactive,inactive,inactive,inactive,inactive,,
O=C1Nc2ccc(Cl)cc2C(c2ccccc2)=NC1O (stereo unspecified),inactive,inactive,inactive,inactive,inactive,inactive,inactive,inactive,inactive,inactive,inactive,inactive,inactive,inactive,inactive,inactive,,inactive,inactive,inactive
COc1ccc(CO)cc1,,inactive,inactive,inactive,inactive,inactive,inactive,inactive,inactive,inactive,inactive,inactive,inactive,inactive,inactive,inactive,inactive,inactive,,inactive
Cc1ccc(N=CN(C)C=Nc2ccc(C)cc2C)c(C)c1,,24.5 µM (active),,,inactive,inactive,,39.1 µM (active) and 38.9 µM (active),inactive,54.9 µM (active) and inactive,inactive,inactive,inactive,48.8 µM (active) and 54.4 µM (active) and inactive,54.9 µM (active) and inactive,inactive,inactive,43.8 µM (active) and 43.6 µM (active) and inactive,,inactive
O=NN1CCOCC1,inactive,inactive,,,inactive,inactive,inactive,inactive,inactive,inactive,inactive,inactive,inactive,inactive,inactive,inactive,inactive,,inactive,inactive
Oc1ccc(Cl)cc1Cl,inactive,inactive,inactive,inactive,inactive,,inactive,inactive,inactive,inactive,inactive,inactive,inactive,inactive,inactive,inactive,inactive,inactive,,inactive
[CH3][Sn]([Cl])([Cl])[Cl],inactive,,,,inactive,,inactive,inactive,inactive,inactive,inactive,inactive,inactive,inactive,inactive,inactive,inactive,,inactive,
N#CCCCCC#N,inactive,,inactive,inactive,inactive,,inactive,inactive,inactive,inactive,inactive,inactive,inactive,inactive,inactive,inactive,inactive,inactive,,inactive
C=CC(Cl)CCl (stereo unspecified),,inactive,inactive,inactive,inactive,,inactive,inactive,inactive,inactive,inactive,inactive,inactive,inactive,inactive,inactive,inactive,inactive,,
